# Tests used:
# Experiment in all cases: DAPPL (digital affinity profiling via proximity ligation, sequencing); 10 mM Tris-HCl pH 7.5, 50 mM NaCl, 1 mM DTT, 4% glycerol, room temperature, 30 min; GST-TFs on glutathione beads, 16-mer random dsDNA library, 0.1% formaldehyde crosslink after washing; high values mean tight binding
# FEV = target: T1, FEV (Homo sapiens, UniProt Q99581 1-238); conditions: protein: recombinant; tags: N-terminal GST; dsDNA, one strand shown
# T1 sequence: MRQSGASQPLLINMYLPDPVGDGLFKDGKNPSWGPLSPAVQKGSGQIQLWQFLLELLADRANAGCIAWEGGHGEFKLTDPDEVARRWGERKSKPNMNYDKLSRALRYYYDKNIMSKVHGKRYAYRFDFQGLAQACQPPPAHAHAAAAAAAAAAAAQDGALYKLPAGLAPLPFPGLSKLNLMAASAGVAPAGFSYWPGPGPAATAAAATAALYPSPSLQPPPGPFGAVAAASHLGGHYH
# Procedure, shortened: (§1)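 Binding signal is each hexamer's read frequency for a factor divided by its frequency in the tag-only sample. The factors were GST-fused human transcription factors from yeast, captured on glutathione beads, DNA-barcoded and pooled with that sample. Pools were incubated with 200 nmole of a random double-stranded 16-mer DNA library in Tris/NaCl/DTT/glycerol buffer at room temperature for 30 min, then washed, crosslinked with 0.1% formaldehyde, proximity-ligated with BsaI/T4 ligase (1 h, 37 °C), PCR-amplified and sequenced on an Illumina NextSeq500.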
# ETV5 = ETV5 (Homo sapiens, UniProt P41161 1-510); conditions: protein: recombinant; tags: N-terminal GST; dsDNA, one strand shown
# Procedure, shortened: as §1
# HSF1 = HSF1 (Homo sapiens, UniProt Q00613 1-529); conditions: protein: recombinant; tags: N-terminal GST; chain copies: 3; dsDNA, one strand shown
# Procedure, shortened: as §1
# SPIC = target: T2, SPIC (Homo sapiens, UniProt Q8N5J4 1-248); conditions: protein: recombinant; tags: N-terminal GST; dsDNA, one strand shown
# T2 sequence: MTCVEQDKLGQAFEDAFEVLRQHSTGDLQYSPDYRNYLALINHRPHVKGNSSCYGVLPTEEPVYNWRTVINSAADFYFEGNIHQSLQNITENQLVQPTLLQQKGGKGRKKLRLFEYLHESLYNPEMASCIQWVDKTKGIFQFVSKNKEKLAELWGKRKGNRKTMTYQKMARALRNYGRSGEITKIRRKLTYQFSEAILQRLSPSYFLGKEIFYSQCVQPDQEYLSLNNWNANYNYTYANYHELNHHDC
# Procedure, shortened: as §1
# ELF4 = ELF4 (Homo sapiens, UniProt Q99607 1-663); conditions: protein: recombinant; tags: N-terminal GST; dsDNA, one strand shown
# Procedure, shortened: as §1
# ELK4 = target: T3, ELK4 (Homo sapiens, UniProt P28324-2 1-405); conditions: protein: recombinant; tags: N-terminal GST; dsDNA, one strand shown
# T3 sequence: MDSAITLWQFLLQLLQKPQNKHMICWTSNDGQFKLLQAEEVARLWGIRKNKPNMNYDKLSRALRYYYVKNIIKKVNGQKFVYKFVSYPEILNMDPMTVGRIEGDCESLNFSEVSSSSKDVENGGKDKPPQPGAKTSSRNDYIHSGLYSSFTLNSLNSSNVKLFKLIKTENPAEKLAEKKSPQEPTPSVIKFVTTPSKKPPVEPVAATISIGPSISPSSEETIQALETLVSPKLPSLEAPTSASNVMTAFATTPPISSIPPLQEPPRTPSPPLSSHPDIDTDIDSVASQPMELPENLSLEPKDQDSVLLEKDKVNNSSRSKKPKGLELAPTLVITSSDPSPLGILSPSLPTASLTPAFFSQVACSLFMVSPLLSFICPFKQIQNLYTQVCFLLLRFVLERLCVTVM
# Procedure, shortened: as §1
# ETV2 = target: T4, ETV2 (Homo sapiens, UniProt O00321 1-342); conditions: protein: recombinant; tags: N-terminal GST; dsDNA, one strand shown
# T4 sequence: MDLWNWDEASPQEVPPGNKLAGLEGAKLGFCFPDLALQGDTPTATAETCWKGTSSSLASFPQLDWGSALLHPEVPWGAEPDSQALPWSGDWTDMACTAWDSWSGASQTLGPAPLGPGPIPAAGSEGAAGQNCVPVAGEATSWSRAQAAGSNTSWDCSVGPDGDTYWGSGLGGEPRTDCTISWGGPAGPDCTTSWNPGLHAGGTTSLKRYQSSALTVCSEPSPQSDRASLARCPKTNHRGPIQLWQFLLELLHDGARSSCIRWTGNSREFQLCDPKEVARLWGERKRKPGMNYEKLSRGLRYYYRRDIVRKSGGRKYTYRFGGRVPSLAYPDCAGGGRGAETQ
# Procedure, shortened: as §1
# ELF3 = target: T5, ELF3 (Homo sapiens, UniProt P78545 1-371); conditions: protein: recombinant; tags: N-terminal GST; dsDNA, one strand shown
# T5 sequence: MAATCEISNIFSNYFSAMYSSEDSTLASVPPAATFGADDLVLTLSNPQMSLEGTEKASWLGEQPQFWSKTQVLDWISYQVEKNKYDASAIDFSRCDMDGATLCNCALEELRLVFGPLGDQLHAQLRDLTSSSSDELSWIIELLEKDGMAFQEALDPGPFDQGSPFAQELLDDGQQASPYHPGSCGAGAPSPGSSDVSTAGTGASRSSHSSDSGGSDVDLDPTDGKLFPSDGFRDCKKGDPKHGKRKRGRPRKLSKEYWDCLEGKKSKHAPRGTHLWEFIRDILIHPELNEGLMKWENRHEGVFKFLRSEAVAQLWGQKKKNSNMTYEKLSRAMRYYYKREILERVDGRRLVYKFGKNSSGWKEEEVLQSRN
# Procedure, shortened: as §1
# CRX = CRX (Homo sapiens, UniProt O43186 1-299); conditions: protein: recombinant; tags: N-terminal GST; dsDNA, one strand shown
# Procedure, shortened: as §1
# ETV1 = ETV1 (Homo sapiens, UniProt P50549 1-477); conditions: protein: recombinant; tags: N-terminal GST; dsDNA, one strand shown
# Procedure, shortened: as §1
# ERF = target: T6, ERF (Homo sapiens, UniProt P50548 1-548); conditions: protein: recombinant; tags: N-terminal GST; dsDNA, one strand shown
# T6 sequence: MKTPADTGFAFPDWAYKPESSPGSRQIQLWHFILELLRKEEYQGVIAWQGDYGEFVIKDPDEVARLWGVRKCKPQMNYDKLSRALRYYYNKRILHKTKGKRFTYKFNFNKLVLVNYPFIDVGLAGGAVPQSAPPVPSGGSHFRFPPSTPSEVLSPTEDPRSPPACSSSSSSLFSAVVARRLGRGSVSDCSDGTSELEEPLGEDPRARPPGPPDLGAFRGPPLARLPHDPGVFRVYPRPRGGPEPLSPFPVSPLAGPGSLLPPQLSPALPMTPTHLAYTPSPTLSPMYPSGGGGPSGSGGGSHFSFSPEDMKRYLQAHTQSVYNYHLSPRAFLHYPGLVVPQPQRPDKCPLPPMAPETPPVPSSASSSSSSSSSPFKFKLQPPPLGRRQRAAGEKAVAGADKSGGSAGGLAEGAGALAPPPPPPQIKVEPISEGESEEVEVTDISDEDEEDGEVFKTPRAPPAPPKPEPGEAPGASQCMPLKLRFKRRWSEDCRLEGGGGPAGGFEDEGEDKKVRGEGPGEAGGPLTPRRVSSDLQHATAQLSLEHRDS
# Procedure, shortened: as §1
# ETV3L = target: T7, ETV3L (Homo sapiens, UniProt Q6ZN32 1-361); conditions: protein: recombinant; tags: N-terminal GST; dsDNA, one strand shown
# T7 sequence: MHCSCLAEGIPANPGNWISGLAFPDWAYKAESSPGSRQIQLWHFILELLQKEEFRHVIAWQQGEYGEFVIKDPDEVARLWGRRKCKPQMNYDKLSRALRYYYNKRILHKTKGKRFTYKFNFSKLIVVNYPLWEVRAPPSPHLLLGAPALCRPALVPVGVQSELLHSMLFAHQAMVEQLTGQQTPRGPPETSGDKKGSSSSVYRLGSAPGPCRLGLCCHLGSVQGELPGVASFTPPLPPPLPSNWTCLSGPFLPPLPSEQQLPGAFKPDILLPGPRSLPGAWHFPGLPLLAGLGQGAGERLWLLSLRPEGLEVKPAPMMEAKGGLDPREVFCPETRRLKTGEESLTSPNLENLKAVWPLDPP
# Procedure, shortened: as §1
# ETS2 = target: T8, ETS2 (Homo sapiens, UniProt P15036 1-469); conditions: protein: recombinant; tags: N-terminal GST; dsDNA, one strand shown
# T8 sequence: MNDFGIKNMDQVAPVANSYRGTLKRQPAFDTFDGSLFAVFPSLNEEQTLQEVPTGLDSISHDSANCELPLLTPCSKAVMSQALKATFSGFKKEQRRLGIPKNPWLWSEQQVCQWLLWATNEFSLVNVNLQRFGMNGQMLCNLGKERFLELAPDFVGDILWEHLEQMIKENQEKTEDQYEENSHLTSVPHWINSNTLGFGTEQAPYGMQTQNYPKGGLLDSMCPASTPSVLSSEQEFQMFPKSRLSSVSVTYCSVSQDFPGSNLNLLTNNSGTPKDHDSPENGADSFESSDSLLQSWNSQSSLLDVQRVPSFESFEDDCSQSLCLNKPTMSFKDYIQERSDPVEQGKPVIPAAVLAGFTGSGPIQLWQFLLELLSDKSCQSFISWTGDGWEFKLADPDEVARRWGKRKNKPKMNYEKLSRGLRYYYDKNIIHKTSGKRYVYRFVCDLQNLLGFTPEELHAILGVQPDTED
# Procedure, shortened: as §1
# SPDEF = target: T9, SPDEF (Homo sapiens, UniProt O95238 1-335); conditions: protein: recombinant; tags: N-terminal GST; dsDNA, one strand shown
# T9 sequence: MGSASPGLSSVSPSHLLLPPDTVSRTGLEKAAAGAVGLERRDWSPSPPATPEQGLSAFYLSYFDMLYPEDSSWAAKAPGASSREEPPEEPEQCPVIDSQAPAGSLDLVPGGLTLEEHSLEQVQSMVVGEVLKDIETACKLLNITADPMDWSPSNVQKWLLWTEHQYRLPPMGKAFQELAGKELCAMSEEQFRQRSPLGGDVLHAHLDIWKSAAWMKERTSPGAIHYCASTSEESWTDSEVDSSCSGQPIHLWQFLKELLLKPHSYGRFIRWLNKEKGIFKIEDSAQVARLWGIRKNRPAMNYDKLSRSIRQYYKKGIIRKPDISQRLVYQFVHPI
# Procedure, shortened: as §1
# ETV7 = target: T10, ETV7 (Homo sapiens, UniProt Q9Y603 1-341); conditions: protein: recombinant; tags: N-terminal GST; dsDNA, one strand shown
# T10 sequence: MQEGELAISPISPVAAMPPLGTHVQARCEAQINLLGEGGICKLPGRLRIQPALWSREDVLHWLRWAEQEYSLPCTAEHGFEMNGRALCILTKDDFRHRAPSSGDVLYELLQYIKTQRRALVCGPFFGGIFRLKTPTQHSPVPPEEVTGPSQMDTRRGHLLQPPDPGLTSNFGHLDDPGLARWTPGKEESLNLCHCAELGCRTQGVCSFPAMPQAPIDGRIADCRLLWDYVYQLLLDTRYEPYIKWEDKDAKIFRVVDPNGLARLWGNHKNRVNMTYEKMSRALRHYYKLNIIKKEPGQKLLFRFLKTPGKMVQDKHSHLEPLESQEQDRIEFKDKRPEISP
# Procedure, shortened: as §1
# ELF5 = target: T11, ELF5 (Homo sapiens, UniProt Q9UKW6-2 1-255); conditions: protein: recombinant; tags: N-terminal GST; dsDNA, one strand shown
# T11 sequence: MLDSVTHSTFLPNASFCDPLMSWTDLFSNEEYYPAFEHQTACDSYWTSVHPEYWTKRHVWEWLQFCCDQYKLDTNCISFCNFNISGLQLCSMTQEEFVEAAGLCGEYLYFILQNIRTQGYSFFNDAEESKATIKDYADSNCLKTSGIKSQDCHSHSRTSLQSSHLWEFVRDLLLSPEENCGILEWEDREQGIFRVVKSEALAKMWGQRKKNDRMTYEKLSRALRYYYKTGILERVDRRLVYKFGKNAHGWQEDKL
# Procedure, shortened: as §1
# ETV3 = target: T12, ETV3 (Homo sapiens, UniProt P41162-2 1-143); conditions: protein: recombinant; tags: N-terminal GST; dsDNA, one strand shown
# T12 sequence: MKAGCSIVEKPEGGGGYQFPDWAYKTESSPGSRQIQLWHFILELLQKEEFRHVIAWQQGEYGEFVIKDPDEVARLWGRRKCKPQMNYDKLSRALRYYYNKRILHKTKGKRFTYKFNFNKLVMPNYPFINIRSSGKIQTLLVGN
# Procedure, shortened: as §1
# ETV6 = ETV6 (Homo sapiens, UniProt P41212 1-452); conditions: protein: recombinant; tags: N-terminal GST; dsDNA, one strand shown
# Procedure, shortened: as §1
# ETV1, sequence (P50549 whole entry): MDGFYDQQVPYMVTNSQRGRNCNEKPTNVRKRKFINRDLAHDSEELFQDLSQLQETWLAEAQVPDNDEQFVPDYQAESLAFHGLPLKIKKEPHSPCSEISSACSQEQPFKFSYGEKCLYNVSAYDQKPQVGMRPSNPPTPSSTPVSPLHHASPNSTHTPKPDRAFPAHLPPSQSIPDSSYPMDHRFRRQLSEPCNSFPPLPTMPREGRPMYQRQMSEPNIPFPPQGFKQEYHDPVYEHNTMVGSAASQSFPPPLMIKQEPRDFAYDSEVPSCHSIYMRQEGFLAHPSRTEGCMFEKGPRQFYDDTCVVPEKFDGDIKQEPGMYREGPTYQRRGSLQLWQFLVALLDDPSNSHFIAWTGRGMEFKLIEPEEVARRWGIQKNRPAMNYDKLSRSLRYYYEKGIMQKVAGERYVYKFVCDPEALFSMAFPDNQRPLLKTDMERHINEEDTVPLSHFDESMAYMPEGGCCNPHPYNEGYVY
# CRX, sequence (O43186 whole entry): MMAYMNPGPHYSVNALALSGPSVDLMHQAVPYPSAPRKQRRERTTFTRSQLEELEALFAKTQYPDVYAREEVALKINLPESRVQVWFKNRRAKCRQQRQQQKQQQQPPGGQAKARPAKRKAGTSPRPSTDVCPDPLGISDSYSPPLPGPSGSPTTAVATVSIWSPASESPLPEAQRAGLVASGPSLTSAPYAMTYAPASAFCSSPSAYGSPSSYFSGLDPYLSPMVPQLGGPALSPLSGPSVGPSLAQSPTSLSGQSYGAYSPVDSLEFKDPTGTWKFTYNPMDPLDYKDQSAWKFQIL
# ELF4, sequence (Q99607 whole entry): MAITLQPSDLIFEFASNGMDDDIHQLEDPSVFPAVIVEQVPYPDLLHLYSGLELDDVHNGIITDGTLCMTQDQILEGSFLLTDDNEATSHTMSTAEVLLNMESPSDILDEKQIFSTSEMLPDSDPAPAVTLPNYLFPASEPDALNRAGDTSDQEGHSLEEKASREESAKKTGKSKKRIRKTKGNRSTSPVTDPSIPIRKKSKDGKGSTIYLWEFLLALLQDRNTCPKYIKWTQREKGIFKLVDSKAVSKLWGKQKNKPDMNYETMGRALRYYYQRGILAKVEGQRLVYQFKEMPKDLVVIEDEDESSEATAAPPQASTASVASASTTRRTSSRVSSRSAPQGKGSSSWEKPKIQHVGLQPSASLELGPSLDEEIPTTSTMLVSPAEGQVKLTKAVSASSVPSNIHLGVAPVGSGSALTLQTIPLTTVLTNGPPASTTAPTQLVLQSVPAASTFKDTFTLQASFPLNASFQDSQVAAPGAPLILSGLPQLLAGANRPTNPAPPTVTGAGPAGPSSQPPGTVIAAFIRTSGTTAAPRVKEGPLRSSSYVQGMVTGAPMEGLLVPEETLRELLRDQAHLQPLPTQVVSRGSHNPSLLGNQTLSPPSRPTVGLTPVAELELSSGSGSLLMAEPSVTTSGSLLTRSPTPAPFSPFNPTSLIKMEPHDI
# ETV5, sequence (P41161 whole entry): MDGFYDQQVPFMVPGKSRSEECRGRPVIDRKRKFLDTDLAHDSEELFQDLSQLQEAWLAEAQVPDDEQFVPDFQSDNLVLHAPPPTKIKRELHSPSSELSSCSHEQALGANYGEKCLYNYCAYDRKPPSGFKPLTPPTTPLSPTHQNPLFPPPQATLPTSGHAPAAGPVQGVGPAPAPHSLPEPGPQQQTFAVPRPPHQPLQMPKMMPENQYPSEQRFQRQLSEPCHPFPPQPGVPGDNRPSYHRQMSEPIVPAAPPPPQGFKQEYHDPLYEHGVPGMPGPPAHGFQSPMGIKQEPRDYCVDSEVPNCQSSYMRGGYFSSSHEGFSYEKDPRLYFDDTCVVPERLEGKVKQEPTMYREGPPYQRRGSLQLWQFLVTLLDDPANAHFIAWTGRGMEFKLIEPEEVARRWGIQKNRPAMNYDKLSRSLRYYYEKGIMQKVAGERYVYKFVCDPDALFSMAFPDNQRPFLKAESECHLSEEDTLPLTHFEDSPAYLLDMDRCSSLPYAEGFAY
# ETV6, sequence (P41212 whole entry): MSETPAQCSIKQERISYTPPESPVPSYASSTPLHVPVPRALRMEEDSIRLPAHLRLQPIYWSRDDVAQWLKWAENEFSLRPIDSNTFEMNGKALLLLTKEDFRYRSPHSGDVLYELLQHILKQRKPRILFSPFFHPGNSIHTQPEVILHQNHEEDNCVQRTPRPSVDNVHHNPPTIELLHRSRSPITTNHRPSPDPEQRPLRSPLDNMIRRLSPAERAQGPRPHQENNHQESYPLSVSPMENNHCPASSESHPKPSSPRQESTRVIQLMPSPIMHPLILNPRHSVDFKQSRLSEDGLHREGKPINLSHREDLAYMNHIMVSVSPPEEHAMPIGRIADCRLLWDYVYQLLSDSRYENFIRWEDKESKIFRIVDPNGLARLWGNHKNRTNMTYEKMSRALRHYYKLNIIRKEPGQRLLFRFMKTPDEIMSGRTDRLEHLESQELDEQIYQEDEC
# HSF1, sequence (Q00613 whole entry): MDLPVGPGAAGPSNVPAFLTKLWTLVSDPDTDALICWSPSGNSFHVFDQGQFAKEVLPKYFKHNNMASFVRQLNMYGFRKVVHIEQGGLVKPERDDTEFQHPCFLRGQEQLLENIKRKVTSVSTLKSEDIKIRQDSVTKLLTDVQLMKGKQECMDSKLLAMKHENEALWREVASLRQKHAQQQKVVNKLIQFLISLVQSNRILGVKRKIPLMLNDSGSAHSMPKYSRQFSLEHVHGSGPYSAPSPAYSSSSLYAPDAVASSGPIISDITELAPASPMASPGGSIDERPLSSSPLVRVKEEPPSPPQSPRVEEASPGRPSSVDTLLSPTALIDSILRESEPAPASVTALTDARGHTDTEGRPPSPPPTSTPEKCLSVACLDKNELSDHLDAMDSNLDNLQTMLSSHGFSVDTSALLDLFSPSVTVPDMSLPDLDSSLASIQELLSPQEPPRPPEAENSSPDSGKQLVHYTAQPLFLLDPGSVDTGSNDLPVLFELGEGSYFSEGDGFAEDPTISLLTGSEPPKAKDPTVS
sequence,measurement,setting,value
TAAAAA,binding signal,FEV,"1.29 fold enrichment (6-mer frequency, TF over GST control)"
same,binding signal,ETV5,"1.3 fold enrichment (6-mer frequency, TF over GST control)"
same,binding signal,HSF1,"1.56 fold enrichment (6-mer frequency, TF over GST control)"
same,binding signal,SPIC,"1.34 fold enrichment (6-mer frequency, TF over GST control)"
same,binding signal,ELF4,"1.45 fold enrichment (6-mer frequency, TF over GST control)"
same,binding signal,ELK4,"1.34 fold enrichment (6-mer frequency, TF over GST control)"
same,binding signal,ETV2,"1.4 fold enrichment (6-mer frequency, TF over GST control)"
same,binding signal,ELF3,"1.33 fold enrichment (6-mer frequency, TF over GST control)"
same,binding signal,CRX,"1.82 fold enrichment (6-mer frequency, TF over GST control)"
same,binding signal,ETV1,"1.26 fold enrichment (6-mer frequency, TF over GST control)"
same,binding signal,ERF,"1.37 fold enrichment (6-mer frequency, TF over GST control)"
same,binding signal,ETV3L,"1.37 fold enrichment (6-mer frequency, TF over GST control)"
same,binding signal,ETS2,"1.33 fold enrichment (6-mer frequency, TF over GST control)"
same,binding signal,SPDEF,"1.32 fold enrichment (6-mer frequency, TF over GST control)"
same,binding signal,ETV7,"1.31 fold enrichment (6-mer frequency, TF over GST control)"
same,binding signal,ELF5,"1.29 fold enrichment (6-mer frequency, TF over GST control)"
same,binding signal,ETV3,"1.25 fold enrichment (6-mer frequency, TF over GST control)"
same,binding signal,ETV6,"1.26 fold enrichment (6-mer frequency, TF over GST control)"
